Rows were chosen to be rich in hits. Some 1.6% of all compounds tested hit in one or more screens of this group.
VLA-4 inh: inhibition in a human VLA-4 binding assay | P13612 | VLA-4 expressing cells, ligand binding flow cytometry | inhibition, % (about 7 µM as worked out from the volumes in the protocol) | 330,000 tested, 0.2% active; in the data active means inhibition above about 50%
PKA-R2B activ: activates the human PKA-R2B holoenzyme complex. PKA-R2B holoenzyme dissociation, Cy5-IP20 fluorescence polarization; R2B truncated from residue 108, S112A mutant; 0% DMSO only, 100% 113 µM cGMP. activation, % at 11.4 µM. 340,000 tested, 0.079% active;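 active means activation above a cutoff set at the mean over all compounds plus 3 SD, cut at about 18% in these data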;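 further: higher means more holoenzyme dissociation and a rise in polarization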
CendR NRP1 mod: NRP-1/CendR interaction modulation. O14786. AID 602438. 360,000 tested, 0.85% active. inhibition, % at 25 µM. FAM-RPARPAR peptide binding to NRP-1, fluorescence polarization;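 active means inhibition or corrected inhibition above about 18%, plus a signal ratio from 0.5 to 1.5, limit read from the data, passing the limit was not always enough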
PKA-R1A activ: activates the PKA-R1A holoenzyme complex; AID 504707; PKA-R1A dissociation, Cy5-IP20 fluorescence polarization; scaled: DMSO 0%, 113 µM cGMP 100%; activation, % at 11.4 µM; 340,000 tested, 0.083% active;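 active means percent activation above the mean of all tested compounds plus 3 SD, cut at about 19% in these data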;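 further: higher means more PKAc released from R1A so a rise in polarization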
ATG4B inh: ATG4B (human) cysteine protease inhibition | Q9Y4P1 | ATG4B cleavage of LC3-PLA2, NBD-HPC fluorescence, 1 h | inhibition, % at 8.33 µM | 340,000 tested, 0.51% active | AID 504462
Target sequence (Q9Y4P1 whole entry, looked up): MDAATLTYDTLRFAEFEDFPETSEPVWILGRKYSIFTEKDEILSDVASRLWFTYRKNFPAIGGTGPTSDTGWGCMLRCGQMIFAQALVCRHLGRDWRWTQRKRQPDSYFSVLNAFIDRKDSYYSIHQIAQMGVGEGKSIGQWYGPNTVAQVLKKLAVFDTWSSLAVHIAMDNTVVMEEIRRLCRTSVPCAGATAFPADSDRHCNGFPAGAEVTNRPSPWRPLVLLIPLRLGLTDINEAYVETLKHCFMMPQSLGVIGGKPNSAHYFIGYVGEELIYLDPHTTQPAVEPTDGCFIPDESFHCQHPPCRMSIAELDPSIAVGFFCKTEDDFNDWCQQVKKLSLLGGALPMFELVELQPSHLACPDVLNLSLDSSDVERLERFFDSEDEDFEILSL
VLA-4 allo CP: human VLA-4 allosteric modulation in cherry picked compounds; shares compounds with VLA-4 inh; U937 cells, HUTS-21 LIBS mAb binding, flow cytometry; LDV ligand present at threefold Kd; inhibition, % at 6.7 µM; 1,300 tested, 2% active; AID 2813;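 further: 0% = ligand without compound and 100% = no ligand background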
The depositor's hits bear a star; i = inactive; . = not tested or not shown. Unless noted, no stated cut-off is given here; in the data, active means inhibition above about 40%; inactive means the rest.

SMILES | VLA-4 inh | PKA-R2B activ | CendR NRP1 mod | PKA-R1A activ | ATG4B inh | VLA-4 allo CP
Cc1ccccc1-n1c(SCC(=O)N2CCN(c3ccccc3)CC2)nnc1-c1ccncc1 | 50* | -8 | -1 | -4 | -17 | 3
COc1cccc(-c2sc3cc(OC)c(OC)cc3c2-c2ccc(OCCN3CCCCC3)cc2)c1 | . | -6 | -15 | -6 | -6 | 0
COc1ccc(C(=O)N2CCC(C(=O)Nc3ccc(OC)c(OC)c3)CC2)cc1 | 6 | -3 | 6 | -17 | 0 | -1
COc1ccc(-c2sc3ccccc3c2-c2ccc(OCCN3CCCCC3)cc2)cc1 | 6 | 4 | 7 | 0 | 5 | 7
COCCNC(=O)/C(C#N)=C/c1cc(Br)c(O)c(OC)c1 | -12 | -3 | -25 | -1 | -10 | 1
CC(=O)Nc1ccc(N/C(=N\S(=O)(=O)c2ccccc2)c2ccccc2)cc1 | -2 | 3 | 2 | -6 | -7 | .
CSCCC(C(=O)NC(C)(C)C)n1c(-c2ccc3c(c2)OCO3)nc2ccccc21 (stereo not drawn) | . | . | -9 | . | . | .
CC(C)(C)NC(=O)C(c1ccccc1F)n1c(=O)c(-c2cc3ccccc3[nH]2)nc2ccccc21 (stereo not drawn) | . | . | -32 | . | . | .
O=C1C2C3C=CC(c4ccccc4)(C2C(=O)N1c1cccc(Cl)c1)C1C(=O)N(c2cccc(Cl)c2)C(=O)C31 (stereo not drawn) | 57* | -1 | 1 | -4 | -12 | 6
Cc1ccc(-n2nc3c(=O)n(CCCC(=O)NCc4cccc(F)c4)nc(C)c3c2C)cc1 | -4 | -8 | 2 | -12 | 16 | .
COC(=O)c1cccnc1-n1c(=O)c2cccnc2n(Cc2cccc([N+](=O)[O-])c2)c1=O | 67* | 0 | 5 | -4 | -2 | -2
CC(=O)Nc1ccc(NC(=O)CNC(=O)c2sc3ccccc3c2Cl)cc1 | -6 | -4 | 0 | -7 | -26 | .
C#C[C@]1(O)CC[C@H]2[C@@H]3CCc4cc(OC5CCCC5)ccc4[C@H]3CC[C@@]21C | 53* | -6 | -3 | 2 | 3 | 18
Cc1ccccc1S(=O)(=O)NC(=O)C1(C)CCN1C(=O)CC1CCCCC1 (stereo not drawn) | . | . | 17 | . | . | .
COC(=O)c1ccccc1NC(=O)C1CCN(C(=O)c2cc(OC)c(OC)c(OC)c2)CC1 | 8 | -5 | 14 | -9 | -17 | 7
O=C(CSc1nc2ccccc2c(=O)n1-c1ccccc1)N1CCc2ccccc2C1 | 8 | -4 | 7 | -2 | 23 | .
CCOC(=O)c1c(N2C(=O)C=CC2=O)sc(C)c1C | 50* | 0 | -2 | 2 | 0 | 32
Cc1c(NC(=O)CSc2nc(-c3ccco3)cc(C(F)(F)F)n2)c(=O)n(-c2ccccc2)n1C | 93* | 1 | 3 | 4 | 0 | i
Cc1cccc(-n2c(Cc3cc(=O)[nH]c(=O)[nH]3)nnc2SCC(=O)N2CCCCC2)c1 | 54* | 3 | 6 | 0 | -6 | 10
CS(=O)c1nc(-c2ccc(Br)cc2)cc(-c2ccccc2)c1C#N (stereo not drawn) | 59* | -2 | -9 | -5 | 7 | 41*
CCOCCCNC(=O)/C(C#N)=C/c1cc(Br)c(O)c(Br)c1 | . | -4 | -3 | -9 | 7 | 22
O[C@@H]1CN(C2CCN(Cc3ccccc3)CC2)CC[C@H]1N1CCCCCC1 | . | 3 | 1 | -6 | 2 | .
CC(=O)Nc1ccccc1NC(=O)C/C(C)=N/NC(=O)Cc1cccc2ccccc12 | 2 | 0 | 0 | 0 | -2 | .
CCCCNC(=O)C(NC(=O)c1cnc(C)cn1)C(=O)c1ccccc1 (stereo not drawn) | . | . | -8 | . | . | .
Cc1ccc(CN2C(=O)CCC2(C)c2nnnn2-c2c(C)cccc2C)cc1 (stereo not drawn) | . | . | 7 | . | . | .
O=C(CC1NC(=O)NC1=O)Nc1cccc2ccccc12 (stereo not drawn) | -7 | 2 | 4 | -4 | -5 | .
COc1ccc(-c2cc(C(=O)N3CCN(c4ccccn4)CC3)c3ccccc3n2)cc1 | 1 | -4 | -8 | -2 | -5 | .
CN(C)CCCn1c(SCC(=O)N2c3ccccc3Sc3ccccc32)nc2ccccc2c1=O | 53* | -16 | 9 | -11 | 26 | 0
CC(C)CCn1c(C(C)O)nc2ccccc21 (stereo not drawn) | 87* | -7 | -1 | 3 | -4 | 0
